Assay results from PubChem BioAssay (EPA / NIEHS).
Where a structure was tested more than once in an assay, its records may differ in their call. The source made the active and inactive calls. Rule for the calls, unless noted: active = hit-call score of the fitted dose curve at least 0.9, where 1 is the maximum; inactive = score below 0.9.

Test system: not listed separately
Assay: CCTE_Shafer_MEA_dev_network_spike_peak: CCTE's Neural Network Formation Assay for Mean Number of Electrodes in Network Spike, Shafer Lab (AID 2284049);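 for AC50: fitted for loss of signal meaning fewer electrodes in network spikes than DMSO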
Outline: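 Network-spike peak electrode count from recordings on days 5, 7, 9 and 12 was combined as trapezoidal area under the curve. Rat cortical cultures were treated continuously from plating, with compound renewed at each feed (DIV 5, 9); fits versus DMSO.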

For `OCC(F)(F)C(F)(F)C(F)(F)C(F)F`, which outcome is on record?
Its outcome is “inactive”.

With `CC(CCl)OP(=O)(OC(C)CCl)OC(C)CCl` (configuration not stated) as the molecule, how does the AC50 read?
Its AC50 is 50 µM (active).

And the outcome?
Its outcome is “inactive”.

For `O=C(O)C=C(C(F)(F)F)C(F)(F)F`, which outcome is on record?
Its outcome is “inactive”.

For `O=C(O)C(F)(F)C(F)(F)C(F)F`, which outcome is on record?
The outcome was “inactive”.

For `FC(F)(F)C(F)(F)C(F)(F)C(F)(F)C(F)(F)CCI`, which AC50 is on record?
Its AC50 is 22.3 µM (active).

For `OCCCC(F)(F)C(F)(F)C(F)(F)F`, which outcome is on record?
Its outcome is “inactive”.

Which outcome does the source give for `O=C(O)C(F)(F)C(F)(F)C(F)(F)F` here?
The outcome was “inactive”.

With `Cc1ccc(S(=O)(=O)OCC(F)(F)C(F)(F)C(F)(F)C(F)(F)C(F)(F)C(F)F)cc1` as the molecule, how does the outcome read?
The outcome was “inactive”.

Which outcome does the source give for `OCC(F)(F)C(F)(F)C(F)(F)C(F)(F)C(F)(F)C(F)F` here?
The outcome was “inactive”.

With `O=C(O)C(F)(F)C(F)(F)C(F)(F)C(F)(F)C(F)(F)C(F)(F)C(F)(F)C(F)(F)Cl` as the molecule, how does the outcome read?
The outcome was “inactive”.

For `O=P(O)(O)OCCC(F)(F)C(F)(F)C(F)(F)C(F)(F)C(F)(F)C(F)(F)F`, which outcome is on record?
Its outcome is “inactive”.

For `O=C(O)C(F)(F)C(F)(F)C(F)(F)C(F)(F)C(F)(F)C(F)(F)C(F)(F)C(F)(F)C(F)(F)C(F)F`, which outcome is on record?
The outcome was “inactive”.

For `OC[C@@H](O)[C@@H](O)[C@H](O)[C@@H](O)CO`, which outcome is on record?
Its outcome is “inactive”.

With `NC(=O)C(F)(F)C(F)(F)C(F)(F)C(F)(F)F` as the molecule, how does the outcome read?
The outcome was “inactive”.

Which outcome does the source give for `O=S(=O)(OCCOC(F)(F)F)C(F)(F)F` here?
Its outcome is “inactive”.

With `OCC(F)(F)C(F)(F)C(F)(F)F` as the molecule, how does the outcome read?
Its outcome is “inactive”.

With `COC(=O)CCC(F)(F)C(F)(F)C(F)(F)C(F)(F)F` as the molecule, how does the outcome read?
Its outcome is “inactive”.

For `N=C(N)C(F)(F)C(F)(F)C(F)(F)C(F)(F)C(F)(F)C(F)(F)C(F)(F)F`, which AC50 is on record?
The AC50 was 26.8 µM (active).

For `CC(C)(C)C(=O)CC(=O)C(F)(F)C(F)(F)C(F)(F)F`, which AC50 is on record?
Its AC50 is 23.7 µM (active).

Which outcome does the source give for `FC(F)(F)C(F)(F)CNCC(F)(F)C(F)(F)F` here?
Its outcome is “inactive”.

With `O=S(=O)(OCC(F)F)C(F)(F)F` as the molecule, how does the outcome read?
Its outcome is “inactive”.

With `C=CC(=O)OCC(F)(F)C(F)(F)C(F)(F)C(F)(F)COC(=O)C=C` as the molecule, how does the AC50 read?
Its AC50 is 4.19 µM (active).

With `FC(F)(F)C(F)(F)C(F)(F)C(F)(F)C(F)(F)C(F)(F)CC1CO1` (configuration not stated) as the molecule, how does the outcome read?
The outcome was “inactive”.

Test system: DIO2 (gene 1734)
Assay: CCTE_GLTED_hDIO2: CCTE's human Deiodinase 2 (DIO2) Inhibition Assay, Great Lakes Toxicology and Ecology Division (GLTED) Lab (AID 2284050; active = hit-call score of the fitted dose curve at least 0.9, where 1 is the maximum)
Outline: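 Readout: absorbance from Sandell-Kolthoff detection of free iodide released by human DIO2 during a 3 h incubation with chemical. Cell-free format, n=3; activity fitted relative to DMSO negative control.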

With `CCN(Cc1cccc(S(=O)(=O)O)c1)c1ccc(C(=C2C=CC(=[N+](CC)Cc3cccc(S(=O)(=O)O)c3)C=C2)c2ccc(O)cc2S(=O)(=O)[O-])cc1` as the molecule, how does the AC50 read?
The AC50 was 48.5 µM (active).

With `c1ccc(B(c2ccccc2)c2ccccc2)cc1` as the molecule, how does the AC50 read?
The AC50 was 57.7 µM (active).

For `O=C(O)C(F)(F)C(F)(F)C(F)(F)C(F)(F)C(F)(F)C(F)(F)C(F)(F)C(F)(F)Cl`, which AC50 is on record?
Its AC50 is 100 µM (active).

Which AC50 does the source give for `O=C(O)C(F)(F)C(F)(F)C(F)(F)C(F)(F)C(F)(F)C(F)(F)C(F)(F)C(F)(F)C(F)(F)C(F)(F)C(F)(F)C(F)(F)F` here?
Its AC50 is 74.9 µM (active).

For `CC(Cc1ccc(O)c(O)c1)C(C)Cc1ccc(O)c(O)c1` (configuration not stated), which AC50 is on record?
Its AC50 is 19.3 µM (active).

With `O=C(O)C(F)(F)C(F)(F)C(F)(F)C(F)(F)C(F)(F)C(F)(F)C(F)(F)C(F)(F)C(F)(F)C(F)F` as the molecule, how does the AC50 read?
Its AC50 is 59.3 µM (active).

With `O=C(Cl)C(F)(F)C(F)(F)C(F)(F)C(F)(F)C(F)(F)C(F)(F)C(F)(F)C(F)(F)F` as the molecule, how does the AC50 read?
Its AC50 is 69.4 µM (active).

Which AC50 does the source give for `C=CC(=O)OCC(F)(F)C(F)(F)C(F)(F)C(F)(F)COC(=O)C=C` here?
Its AC50 is 12.8 µM (active).
